Common to all, as to assay: DAPPL (digital affinity profiling via proximity ligation, sequencing); 10 mM Tris-HCl pH 7.5, 50 mM NaCl, 1 mM DTT, 4% glycerol, room temperature, 30 min; GST-TFs on glutathione beads, 16-mer random dsDNA library, 0.1% formaldehyde crosslink after washing; high values mean tight binding
Holding throughout (conditions): protein: recombinant; tags: N-terminal GST; dsDNA, one strand shown

The target of one assay is T1, FLI1 (Homo sapiens, UniProt Q01543 1-452).
T1 sequence: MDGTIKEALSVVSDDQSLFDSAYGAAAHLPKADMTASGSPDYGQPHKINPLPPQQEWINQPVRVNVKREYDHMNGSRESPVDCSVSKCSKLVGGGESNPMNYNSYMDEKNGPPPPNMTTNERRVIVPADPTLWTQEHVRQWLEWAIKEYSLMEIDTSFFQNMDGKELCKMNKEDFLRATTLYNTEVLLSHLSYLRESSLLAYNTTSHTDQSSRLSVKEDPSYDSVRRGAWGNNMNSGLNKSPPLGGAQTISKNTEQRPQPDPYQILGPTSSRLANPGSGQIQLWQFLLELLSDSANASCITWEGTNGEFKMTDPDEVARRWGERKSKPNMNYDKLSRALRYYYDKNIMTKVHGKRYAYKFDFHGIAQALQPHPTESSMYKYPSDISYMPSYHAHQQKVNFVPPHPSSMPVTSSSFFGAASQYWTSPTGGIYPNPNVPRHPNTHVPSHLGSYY
The essentials:
(§1)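 Beads coated with glutathione captured GST-fused human transcription factors that had been expressed in yeast, and the factors were then given DNA barcodes and pooled with a tag-only sample. The pools were incubated with 200 nmole of a random double-stranded 16-mer DNA library in Tris/NaCl/DTT/glycerol buffer for 30 min at room temperature, washed, crosslinked with 0.1% formaldehyde and proximity-ligated with BsaI/T4 ligase at 37 °C for 1 h. PCR amplification and Illumina NextSeq500 sequencing came last. Binding signal is each hexamer's read frequency for a factor divided by its frequency for the tag-only sample.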

Another assay addresses T2, ELK1 (Homo sapiens, UniProt P19419 1-428).
T2 sequence: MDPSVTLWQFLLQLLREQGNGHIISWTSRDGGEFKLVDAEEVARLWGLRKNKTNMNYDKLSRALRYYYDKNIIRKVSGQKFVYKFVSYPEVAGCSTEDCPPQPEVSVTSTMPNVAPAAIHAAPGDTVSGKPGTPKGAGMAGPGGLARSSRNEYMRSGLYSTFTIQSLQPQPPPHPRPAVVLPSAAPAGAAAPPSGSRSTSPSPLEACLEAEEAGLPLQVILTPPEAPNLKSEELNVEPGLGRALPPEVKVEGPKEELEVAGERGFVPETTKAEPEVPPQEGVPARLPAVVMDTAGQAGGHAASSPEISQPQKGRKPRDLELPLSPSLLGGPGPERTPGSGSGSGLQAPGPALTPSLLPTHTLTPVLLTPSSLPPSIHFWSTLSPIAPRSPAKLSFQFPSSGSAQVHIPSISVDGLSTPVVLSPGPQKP
The essentials:
as §1

For another assay, the target named is T3, GABPA (Homo sapiens, UniProt Q06546 1-454).
T3 sequence: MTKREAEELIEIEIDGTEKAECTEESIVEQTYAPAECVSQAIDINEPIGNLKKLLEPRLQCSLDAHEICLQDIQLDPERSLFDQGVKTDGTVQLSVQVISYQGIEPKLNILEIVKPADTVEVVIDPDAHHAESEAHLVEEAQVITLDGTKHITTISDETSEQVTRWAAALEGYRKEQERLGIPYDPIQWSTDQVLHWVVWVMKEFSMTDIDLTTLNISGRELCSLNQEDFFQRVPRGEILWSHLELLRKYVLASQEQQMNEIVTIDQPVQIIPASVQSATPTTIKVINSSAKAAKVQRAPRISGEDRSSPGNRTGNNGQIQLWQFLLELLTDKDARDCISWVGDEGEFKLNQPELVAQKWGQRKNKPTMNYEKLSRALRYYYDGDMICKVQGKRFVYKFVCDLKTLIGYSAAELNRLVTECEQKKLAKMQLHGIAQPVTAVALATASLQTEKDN
The procedure, abridged: as §1

For a further assay, the target named is T4, ERG (Homo sapiens, UniProt P11308 1-479).
T4 sequence: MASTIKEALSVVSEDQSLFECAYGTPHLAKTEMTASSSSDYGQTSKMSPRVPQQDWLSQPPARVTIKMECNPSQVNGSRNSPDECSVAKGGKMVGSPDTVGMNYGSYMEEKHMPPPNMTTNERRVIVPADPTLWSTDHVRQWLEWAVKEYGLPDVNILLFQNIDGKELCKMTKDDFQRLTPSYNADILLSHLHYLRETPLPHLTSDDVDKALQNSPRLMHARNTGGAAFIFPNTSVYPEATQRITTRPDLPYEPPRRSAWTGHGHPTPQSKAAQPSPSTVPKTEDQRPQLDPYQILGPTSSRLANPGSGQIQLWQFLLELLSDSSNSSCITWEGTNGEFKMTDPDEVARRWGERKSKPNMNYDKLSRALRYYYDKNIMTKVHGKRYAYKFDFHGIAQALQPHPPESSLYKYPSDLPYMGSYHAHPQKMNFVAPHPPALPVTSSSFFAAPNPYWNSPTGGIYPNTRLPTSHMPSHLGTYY
The procedure, abridged: as §1

In the next assay the target is ELF1 (Homo sapiens, UniProt P32519 1-619). The procedure, abridged:
as §1

A further assay addresses SPI1 (Homo sapiens, UniProt P17947 1-270). The essentials: as §1
In a further assay the target is SPIB (Homo sapiens, UniProt Q01892 1-262). The essentials:
as §1

For the next assay, the target named is T5, ELK3 (Homo sapiens, UniProt P41970 1-407).
T5 sequence: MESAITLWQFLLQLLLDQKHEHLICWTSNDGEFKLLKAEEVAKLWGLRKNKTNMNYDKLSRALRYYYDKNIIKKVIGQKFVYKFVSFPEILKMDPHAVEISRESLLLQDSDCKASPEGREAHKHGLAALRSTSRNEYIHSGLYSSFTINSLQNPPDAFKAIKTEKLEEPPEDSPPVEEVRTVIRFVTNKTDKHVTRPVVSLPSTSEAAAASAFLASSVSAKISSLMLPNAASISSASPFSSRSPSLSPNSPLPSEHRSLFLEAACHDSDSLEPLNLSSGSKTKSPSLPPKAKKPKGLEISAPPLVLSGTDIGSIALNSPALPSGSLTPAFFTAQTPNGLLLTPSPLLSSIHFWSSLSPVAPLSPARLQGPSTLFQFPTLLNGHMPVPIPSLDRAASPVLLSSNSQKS
The procedure, abridged: as §1

The target of another assay is T6, FEV (Homo sapiens, UniProt Q99581 1-238).
T6 sequence: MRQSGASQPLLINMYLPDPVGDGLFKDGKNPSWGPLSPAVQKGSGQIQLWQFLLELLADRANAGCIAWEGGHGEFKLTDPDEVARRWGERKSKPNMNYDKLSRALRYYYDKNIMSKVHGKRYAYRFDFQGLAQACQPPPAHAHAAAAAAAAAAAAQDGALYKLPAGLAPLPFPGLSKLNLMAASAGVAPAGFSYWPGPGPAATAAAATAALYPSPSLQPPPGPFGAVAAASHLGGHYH
The essentials: as §1

For a further assay, the target named is ETV5 (Homo sapiens, UniProt P41161 1-510). The procedure, abridged: as §1
The next assay deals with T7, SPIC (Homo sapiens, UniProt Q8N5J4 1-248).
T7 sequence: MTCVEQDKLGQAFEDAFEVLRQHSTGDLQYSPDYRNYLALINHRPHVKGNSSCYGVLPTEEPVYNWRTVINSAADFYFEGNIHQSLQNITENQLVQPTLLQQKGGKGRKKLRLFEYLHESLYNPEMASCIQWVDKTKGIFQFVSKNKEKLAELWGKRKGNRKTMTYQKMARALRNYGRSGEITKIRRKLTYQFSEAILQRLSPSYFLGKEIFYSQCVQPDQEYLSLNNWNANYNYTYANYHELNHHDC
The essentials: as §1

The target of the next assay is ELF4 (Homo sapiens, UniProt Q99607 1-663). The procedure, abridged:
as §1

The target of a further assay is T8, ELK4 (Homo sapiens, UniProt P28324-2 1-405).
T8 sequence: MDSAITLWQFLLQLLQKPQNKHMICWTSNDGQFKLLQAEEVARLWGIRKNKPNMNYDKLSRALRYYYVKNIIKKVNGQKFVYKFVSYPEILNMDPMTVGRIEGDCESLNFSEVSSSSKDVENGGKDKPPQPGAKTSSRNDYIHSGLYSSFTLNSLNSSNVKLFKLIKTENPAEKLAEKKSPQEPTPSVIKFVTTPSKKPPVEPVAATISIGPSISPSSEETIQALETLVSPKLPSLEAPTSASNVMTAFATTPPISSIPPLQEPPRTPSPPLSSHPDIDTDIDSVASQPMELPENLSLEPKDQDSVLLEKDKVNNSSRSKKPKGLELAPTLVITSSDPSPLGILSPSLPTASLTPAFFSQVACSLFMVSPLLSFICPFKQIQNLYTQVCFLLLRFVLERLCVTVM
The procedure, abridged: as §1

The target of the next assay is T9, ETV2 (Homo sapiens, UniProt O00321 1-342).
T9 sequence: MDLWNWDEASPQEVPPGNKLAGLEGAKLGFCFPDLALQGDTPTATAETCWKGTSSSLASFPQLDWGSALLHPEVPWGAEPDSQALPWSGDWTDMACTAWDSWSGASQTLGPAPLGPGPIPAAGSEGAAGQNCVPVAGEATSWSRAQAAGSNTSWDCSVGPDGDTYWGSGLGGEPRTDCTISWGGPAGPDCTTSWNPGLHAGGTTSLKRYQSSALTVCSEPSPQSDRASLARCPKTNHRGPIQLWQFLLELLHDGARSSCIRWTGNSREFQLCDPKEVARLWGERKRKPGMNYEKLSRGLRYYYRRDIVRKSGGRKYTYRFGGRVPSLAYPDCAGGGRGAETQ
The procedure, abridged:
as §1

In the next assay the target is T10, ELF3 (Homo sapiens, UniProt P78545 1-371).
T10 sequence: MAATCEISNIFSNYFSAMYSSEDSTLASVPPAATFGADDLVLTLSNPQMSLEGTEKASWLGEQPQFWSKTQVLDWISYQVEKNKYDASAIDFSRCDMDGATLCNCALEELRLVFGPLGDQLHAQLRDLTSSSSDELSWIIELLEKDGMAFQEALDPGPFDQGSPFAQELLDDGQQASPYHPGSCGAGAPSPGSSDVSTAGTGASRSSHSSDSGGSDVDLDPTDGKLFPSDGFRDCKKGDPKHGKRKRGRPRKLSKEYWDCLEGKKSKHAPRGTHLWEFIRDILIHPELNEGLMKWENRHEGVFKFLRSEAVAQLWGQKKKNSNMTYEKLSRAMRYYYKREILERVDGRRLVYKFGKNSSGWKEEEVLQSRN
The procedure, abridged:
as §1

A further assay deals with ETV1 (Homo sapiens, UniProt P50549 1-477). The essentials: as §1
Chain of ETV1 (P50549 whole entry): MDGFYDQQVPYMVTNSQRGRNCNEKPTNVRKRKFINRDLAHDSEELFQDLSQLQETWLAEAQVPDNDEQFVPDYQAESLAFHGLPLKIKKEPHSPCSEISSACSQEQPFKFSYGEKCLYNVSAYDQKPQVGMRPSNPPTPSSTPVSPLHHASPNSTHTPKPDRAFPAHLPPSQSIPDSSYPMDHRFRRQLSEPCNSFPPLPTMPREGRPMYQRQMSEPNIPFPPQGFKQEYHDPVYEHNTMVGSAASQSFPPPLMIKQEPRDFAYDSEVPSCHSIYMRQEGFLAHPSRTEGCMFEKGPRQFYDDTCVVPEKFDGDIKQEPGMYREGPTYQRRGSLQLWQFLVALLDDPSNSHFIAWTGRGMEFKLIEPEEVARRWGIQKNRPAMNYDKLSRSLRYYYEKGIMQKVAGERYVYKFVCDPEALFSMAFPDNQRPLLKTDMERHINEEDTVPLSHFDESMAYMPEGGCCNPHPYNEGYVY

Chain of ELF4 (Q99607 whole entry): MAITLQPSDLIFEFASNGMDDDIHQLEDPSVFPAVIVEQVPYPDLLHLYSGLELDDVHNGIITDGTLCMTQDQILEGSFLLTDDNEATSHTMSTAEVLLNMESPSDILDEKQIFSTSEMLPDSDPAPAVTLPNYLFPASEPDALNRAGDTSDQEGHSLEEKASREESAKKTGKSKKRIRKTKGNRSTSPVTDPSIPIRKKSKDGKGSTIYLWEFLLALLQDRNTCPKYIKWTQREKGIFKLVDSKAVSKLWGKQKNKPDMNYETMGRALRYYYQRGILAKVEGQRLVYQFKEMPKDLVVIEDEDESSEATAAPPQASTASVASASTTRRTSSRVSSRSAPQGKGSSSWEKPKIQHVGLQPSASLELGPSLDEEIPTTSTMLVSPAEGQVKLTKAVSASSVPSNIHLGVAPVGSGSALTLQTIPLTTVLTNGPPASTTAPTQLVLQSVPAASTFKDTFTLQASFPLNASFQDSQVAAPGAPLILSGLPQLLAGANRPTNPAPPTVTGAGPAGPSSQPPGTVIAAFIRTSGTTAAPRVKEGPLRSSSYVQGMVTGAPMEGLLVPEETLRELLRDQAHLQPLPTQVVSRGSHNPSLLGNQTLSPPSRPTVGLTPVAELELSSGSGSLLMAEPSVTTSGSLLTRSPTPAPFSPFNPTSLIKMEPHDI
Chain of SPIB (Q01892 whole entry): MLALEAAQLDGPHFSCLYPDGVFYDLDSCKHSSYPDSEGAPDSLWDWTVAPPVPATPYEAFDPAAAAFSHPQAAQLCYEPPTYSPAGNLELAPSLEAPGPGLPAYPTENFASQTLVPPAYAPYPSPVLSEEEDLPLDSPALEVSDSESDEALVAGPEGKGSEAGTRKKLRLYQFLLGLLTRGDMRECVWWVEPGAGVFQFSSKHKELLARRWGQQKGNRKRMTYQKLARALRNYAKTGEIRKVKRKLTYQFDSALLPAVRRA
Chain of ETV5 (P41161 whole entry): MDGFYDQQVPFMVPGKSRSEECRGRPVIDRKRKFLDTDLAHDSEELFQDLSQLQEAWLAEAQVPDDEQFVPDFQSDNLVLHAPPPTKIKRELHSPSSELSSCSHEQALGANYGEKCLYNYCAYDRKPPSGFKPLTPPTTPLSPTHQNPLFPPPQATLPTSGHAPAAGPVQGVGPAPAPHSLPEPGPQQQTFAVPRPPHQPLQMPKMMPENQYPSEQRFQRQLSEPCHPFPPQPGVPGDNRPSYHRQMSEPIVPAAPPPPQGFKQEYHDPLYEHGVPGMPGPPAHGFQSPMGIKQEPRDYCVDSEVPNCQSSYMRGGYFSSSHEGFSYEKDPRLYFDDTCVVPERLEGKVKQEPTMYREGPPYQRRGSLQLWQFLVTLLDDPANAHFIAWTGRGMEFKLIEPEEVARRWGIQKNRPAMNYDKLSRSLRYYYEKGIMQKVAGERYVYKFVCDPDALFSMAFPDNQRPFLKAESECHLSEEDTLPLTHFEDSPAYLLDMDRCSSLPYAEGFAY
Chain of ELF1 (P32519 whole entry): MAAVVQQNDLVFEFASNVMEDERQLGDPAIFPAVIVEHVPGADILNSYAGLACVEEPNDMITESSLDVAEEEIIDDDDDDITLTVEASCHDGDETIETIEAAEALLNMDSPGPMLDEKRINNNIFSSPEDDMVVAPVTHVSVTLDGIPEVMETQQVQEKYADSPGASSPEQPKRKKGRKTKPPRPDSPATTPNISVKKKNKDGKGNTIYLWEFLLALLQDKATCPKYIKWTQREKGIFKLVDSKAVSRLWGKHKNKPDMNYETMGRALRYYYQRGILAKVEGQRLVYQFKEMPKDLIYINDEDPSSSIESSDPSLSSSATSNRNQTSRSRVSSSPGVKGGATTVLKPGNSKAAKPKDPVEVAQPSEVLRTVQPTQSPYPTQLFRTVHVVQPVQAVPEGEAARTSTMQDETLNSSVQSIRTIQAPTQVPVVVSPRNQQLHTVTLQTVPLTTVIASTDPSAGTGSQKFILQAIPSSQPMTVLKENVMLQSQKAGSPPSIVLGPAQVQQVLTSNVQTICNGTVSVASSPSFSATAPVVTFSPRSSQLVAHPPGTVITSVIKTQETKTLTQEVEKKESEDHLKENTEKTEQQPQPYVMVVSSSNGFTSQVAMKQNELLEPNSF

Consider CAATCA, for which the binding signal was 1.11 fold enrichment (6-mer frequency, TF over GST control) in the assay with FLI1; 1.11 fold enrichment (6-mer frequency, TF over GST control) with ELK1; 1.24 fold enrichment (6-mer frequency, TF over GST control) with GABPA; 1.14 fold enrichment (6-mer frequency, TF over GST control) in the assay with ERG; 1.19 fold enrichment (6-mer frequency, TF over GST control) with ELF1; 1.08 fold enrichment (6-mer frequency, TF over GST control) in the assay with SPI1. Further, the binding signal with SPIB is 1.1 fold enrichment (6-mer frequency, TF over GST control); with ELK3, 1.05 fold enrichment (6-mer frequency, TF over GST control); with FEV, 1.11 fold enrichment (6-mer frequency, TF over GST control); with ETV5, 1.15 fold enrichment (6-mer frequency, TF over GST control); with SPIC it was 1.19 fold enrichment (6-mer frequency, TF over GST control); in the assay with ELF4, 1.16 fold enrichment (6-mer frequency, TF over GST control). Further, the binding signal in the assay with ELK4 was 1.04 fold enrichment (6-mer frequency, TF over GST control); in the assay with ETV2 it was 1.15 fold enrichment (6-mer frequency, TF over GST control); with ELF3, 1.12 fold enrichment (6-mer frequency, TF over GST control); in the assay with ETV1, 1.13 fold enrichment (6-mer frequency, TF over GST control).

(Values after publication PMC7862700, “An all-to-all approach to the identification of sequence-specific readers for epigenetic DNA modifications on cytosine”.)
